{
  "source": "PubChem BioAssay (NCATS)",
  "note": "Inconclusive results are not listed. Unmarked numbers belong to inactive results. The source made the active and inactive calls. The call rests on the fitted dose curve; in most records, active means well fitted inhibition curve with a large enough effect; inconclusive means small, poorly fitted or top-dose-only effect; inactive means no such curve, though single readings can be large or run the other way. On the % scale 0 is the no-effect control and ±100 the full control effect; potency means the concentration at half of the fitted maximal effect.",
  "data": [
    {"target": "Retinal dehydrogenase 2 (Homo sapiens) (UniProt O94788)", "assay": "qHTS for Inhibitors of the Aldehyde Dehydrogenase Family (ALDH1A2) Confirmation screens (AID 2061314); further: nearly all actives have a fitted effect of over 65% in size", "settings": "ALDH1A2 enzyme inhibition qHTS confirmation; series mostly up to 45.9 µM; activity, negative = inhibition: at the top concentration", "values": [
      {"compound": "N#Cc1ccc(-c2ccc(CNc3ccc(N4CCOCC4)cc3)cn2)cc1", "outcome": "inactive"},
      {"compound": "CN(C)c1ccc(-c2csc(N3CCC(C(N)=O)CC3)n2)cc1", "Potency": "14.2 µM (active)"},
      {"compound": "CC(=O)N1CCN(c2ccc(NCc3ccc(Br)o3)cc2)CC1", "Potency": "12.7 µM (active)"},
      {"compound": "CC(=O)c1c(C)n(-c2cccc(C)c2)c2ccc(OC(=O)COc3ccccc3)cc12", "activity, negative = inhibition": "-11.8%"},
      {"compound": "CSCCC(NS(=O)(=O)c1ccc2c(c1)oc(=O)n2C)C(=O)N1CCN(c2ccc(C(C)=O)cc2)CC1", "note": "(stereo unspecified)", "activity, negative = inhibition": "-9.13%"},
      {"compound": "COc1ccc(-n2c(C)c(C(C)=O)c3cc(OC(=O)c4ccc(C)cc4)ccc32)cc1", "activity, negative = inhibition": "-10.8%"},
      {"compound": "Cc1cccc(-c2ccccc2C=O)c1", "activity, negative = inhibition": "-10.5% [at 86.5 µM]"},
      {"compound": "CC(=O)N1CCN(c2ccc(NCc3ccco3)cc2)CC1", "Potency": "14.2 µM (active)"},
      {"compound": "Cc1oc(-c2ccccc2F)nc1CS(=O)(=O)CC(=O)N1CCN(c2cccc(C(F)(F)F)c2)CC1", "activity, negative = inhibition": "-16.1%"},
      {"compound": "CCOC(=O)c1c(C)n(-c2ccc(OC)cc2)c2ccc(OC(=O)COc3ccccc3)cc12", "activity, negative = inhibition": "-8.13%"},
      {"compound": "CC(=O)c1c(C)n(-c2cccc(Cl)c2)c2ccc(OC(=O)c3ccccc3)cc12", "activity, negative = inhibition": "-8.88%"},
      {"compound": "CCOC(=O)c1c(C)n(-c2ccccc2)c2ccc(OC(=O)c3ccccc3)cc12", "activity, negative = inhibition": "-9.01%"},
      {"compound": "Cn1sc(=O)n(Cc2ccccc2)c1=O", "Potency": "8.96 µM (active)"},
      {"compound": "O=C(CCC1CCCN(S(=O)(=O)c2ccccc2F)C1)NCCCN1CCOCC1", "note": "(stereo unspecified)", "activity, negative = inhibition": "-12.6%"},
      {"compound": "CC(=O)c1c(C)n(-c2ccc(Cl)cc2)c2ccc(OC(=O)COc3ccccc3)cc12", "activity, negative = inhibition": "-10.2%"},
      {"compound": "Cc1cc(C)cc(-c2ccccc2C=O)c1", "activity, negative = inhibition": "-4.18% [at 86.5 µM]"},
      {"compound": "COc1ccc(Cl)cc1C(=O)NCc1nnc2cc(-c3nc(C)no3)ccn12", "activity, negative = inhibition": "2.34%"},
      {"compound": "CC(=O)c1c(C)n(-c2ccc(C)cc2)c2ccc(OC(=O)COc3ccccc3)cc12", "activity, negative = inhibition": "-10.9%"},
      {"compound": "Cc1ccc(-c2cccc(C=O)c2)c(C)c1", "activity, negative = inhibition": "-15.4% [at 86.5 µM]"},
      {"compound": "COc1ccc2c(c1)c(C(=O)CN(C)C)c(C)n2C", "activity, negative = inhibition": "-9.86%"},
      {"compound": "O=C(Nc1ncc(Cc2ccc(C(F)(F)F)cc2)s1)c1ccc(-c2ccccc2[N+](=O)[O-])o1", "Potency": "25.2 µM (active)"},
      {"compound": "COc1ccc(-c2nc3ccccc3c(=O)n2Cc2ccccc2)cc1CNc1ccc(NC(C)=O)cc1", "Potency": "11.3 µM (active)"},
      {"compound": "Cc1cccc(C(=O)NCc2nnc3cc(-c4nc(C)no4)ccn23)c1", "activity, negative = inhibition": "-0.0855%"},
      {"compound": "Cc1cc(C)cc(-c2ccc(C=O)cc2)c1", "activity, negative = inhibition": "-7.69% [at 86.5 µM]"},
      {"compound": "Cc1ccc(-c2ccccc2C=O)c(C)c1", "activity, negative = inhibition": "-0.267% [at 99.6 µM]"},
      {"compound": "O=C(NCC(=O)N1CCN(Cc2ccccc2)CC1)c1cccc(-c2ccsc2)c1", "activity, negative = inhibition": "3.69%"}
    ]}
  ]
}
